This note sets out measurements from paper PMC7826789 (International Journal of Molecular Sciences, 2021).

What all share (details): Compound Concentration (nM):1000
Assay [1] concerns T1, RSK3(Kin.Dom.1-N-terminal).
T1 construct: gene RPS6KA2

Assay [2] has as its system T2, RSK3(Kin.Dom.2-C-terminal).
T2 construct: gene RPS6KA2

The test system of assay [3] is T3, RSK4(Kin.Dom.1-N-terminal).
T3 construct: gene RPS6KA6

The subject of assay [4] is T4, RSK4(Kin.Dom.2-C-terminal).
T4 construct: gene RPS6KA6

Assay [5] concerns T5, S6K1.
T5 construct: gene RPS6KB1

In assay [6] the test system is SBK1.
Assay [7] relates to SGK2.
Assay [8] has as its system SGK3.
The test system of assay [9] is T6, SGK.
T6 construct: gene SGK1

In assay [10] the test system is SIK2.
The subject of assay [11] is T7, SIK.
T7 construct: gene SIK1

Assay [12] has as its system SLK.
Assay [13] relates to T8, SNARK.
T8 construct: gene NUAK2

For assay [14], the system named is SNRK.
The subject of assay [15] is SRC.
In assay [16] the test system is SRMS.
The test system of assay [17] is SRPK1.
The subject of assay [18] is SRPK2.
For assay [19], the system named is SRPK3.
For assay [20], the system named is STK16.
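Further: KINOMEscan scanMAX binding as percent activity remaining versus control; lower means stronger binding.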

As for `C/C(Nc1ccc(S(N)(=O)=O)cc1)=C1/C(=O)Nc2ccccc21` [GW335962X], the “Percent Control” value in [1] is 83%; in assay [2], 82%; in [3] it was 47%; in assay [4], 86%; in assay [5], 60%; in [6], 100%. Besides, the “Percent Control” value in assay [7] stood at 71%; in assay [8], 26%; in [9] it was 21%; in assay [10] it was 90%; in assay [11], 100%; in [12], 92%. Also, the “Percent Control” value in [13] was 65%; in assay [14], 100%; in assay [15] it was 100%; in assay [16], 91%; in assay [17], 82%; in [18] it was 88%. Further, the “Percent Control” value in [19] amounted to 87%; in assay [20], 41%.
As to `NS(=O)(=O)c1ccc(N/N=C2\C(=O)Nc3ccc(Cl)cc32)cc1` [GW280670X], the “Percent Control” value in assay [1] was 100%; in [2], 100%; in [3] it was 99%; in [4] it was 100%; in assay [5], 98%; in [6], 100%. Moreover, the “Percent Control” value is 100% in assay [7]; 77% in assay [8]; 100% in assay [9]; 100% in assay [10]; 100% in [11]; 100% in assay [12]. Besides, the “Percent Control” value in assay [13] is 91%; in assay [14] it was 100%; in assay [15], 100%; in assay [16], 100%; in assay [17], 97%; in [18], 100%. Further, the figures for the “Percent Control” value in assay [19] and in assay [20] were 88% and 84%, respectively.
For the compound `NS(=O)(=O)c1ccc(N/N=C2\C(=O)Nc3ccc(C(=O)NCCc4c[nH]cn4)cc32)cc1` [GW300660X], the “Percent Control” value in [1] was 100%; in assay [2] it was 100%; in assay [3], 45%; in assay [4], 100%; in assay [5], 76%; in assay [6], 100%. The “Percent Control” value is 100% in assay [7]; 12% in assay [8]; 26% in [9]; 100% in assay [10]; 100% in assay [11]; 100% in [12]. Further, the “Percent Control” value is 6.9% in assay [13]; 100% in assay [14]; 100% in [15]; 90% in [16]; 86% in assay [17]; 100% in assay [18]. Also, the “Percent Control” value is reported as 76% in assay [19] and 34% in [20].
As for `C[C@@H](Oc1cc(-n2cnc3ccc(OC4CCN(C)CC4)cc32)sc1C(N)=O)c1ccccc1Cl` [GSK579289A], the “Percent Control” value was 48% in assay [1]; 67% in [2]; 19% in assay [3]; 80% in [4]; 62% in [5]; 62% in [6]. In addition, the “Percent Control” value is listed as 100% in assay [7]; 84% in assay [8]; 90% in assay [9]; 100% in assay [10]; 100% in [11]; 7.9% in assay [12]. Further, the “Percent Control” value in assay [13] is 1%; in assay [14], 59%; in [15], 100%; in assay [16], 94%; in assay [17] it was 92%; in assay [18], 86%. The “Percent Control” value in [19] is listed as 100%; in assay [20], 69%.
Consider `COc1cc(N2CCN(C(C)C)CC2)ccc1Nc1nc(Nc2ccc(F)cc2C(=O)NC[C@@H](O)CO)c2cc[nH]c2n1` [GSK1392956A], for which the “Percent Control” value was 67% in [1]; 72% in assay [2]; 55% in assay [3]; 86% in assay [4]; 94% in assay [5]; 64% in assay [6]. Further, the “Percent Control” value is on record as 100% in assay [7]; 91% in [8]; 99% in assay [9]; 100% in [10]; 100% in assay [11]; 100% in assay [12]. Moreover, the “Percent Control” value in assay [13] was 66%; in assay [14], 87%; in assay [15], 100%; in assay [16] it was 100%; in assay [17], 99%; in assay [18], 99%. Also, the “Percent Control” value is 100% in assay [19] and 85% in assay [20].
For the compound `O=C(Nc1n[nH]c2nc(-c3ccc(O)cc3)c(Br)cc12)C1CC1` [SB-725317], the “Percent Control” value in [1] was 96%; in assay [2], 100%; in [3], 19%; in assay [4], 100%; in assay [5], 100%; in assay [6], 100%. Further, the “Percent Control” value in assay [7] is given as 100%; in assay [8], 88%; in [9], 100%; in [10], 100%; in [11], 100%; in assay [12] it was 41%. Also, the “Percent Control” value in assay [13], in assay [14], in assay [15], in assay [16], in assay [17] and in assay [18] was 100% throughout. The “Percent Control” value in assay [19] was 100%; in assay [20], 76%.
In the case of `COc1ccc2cc(-c3c(-c4ccncc4)nc(-c4ccc(S(C)(=O)=O)cc4C)n3C)ccc2c1` [SB-633825], the “Percent Control” value in assay [1] was 98%; in assay [2], 100%; in [3], 60%; in assay [4] it was 83%; in assay [5], 66%; in [6], 78%. For the same compound, the “Percent Control” value in [7] amounted to 59%; in [8], 73%; in assay [9] it was 94%; in [10] it was 100%; in assay [11] it was 96%; in assay [12], 1.7%. In addition, the “Percent Control” value in [13] is 82%; in [14], 91%; in [15], 82%; in assay [16], 85%; in assay [17] it was 90%; in assay [18], 76%. The figures for the “Percent Control” value in assay [19] and in assay [20] were 83% and 93%, respectively.
`COc1ccc(COc2ccc(Cc3cnc(N)nc3N)cc2OC)cc1` [GW632580X]: the “Percent Control” value was 79% in assay [1]; 89% in assay [2]; 98% in [3]; 93% in assay [4]; 85% in [5]; 100% in [6]. Further, the “Percent Control” value was 95% in assay [7]; 72% in assay [8]; 100% in assay [9]; 93% in assay [10]; 96% in assay [11]; 93% in assay [12]. The “Percent Control” value in assay [13] is 88%; in [14], 87%; in assay [15] it was 88%; in assay [16], 100%; in [17], 100%; in [18], 95%. Also, the “Percent Control” value is on record as 100% in assay [19] and 93% in assay [20].
As for `COc1cc(/C=N/Nc2ncnc3[nH]ncc23)ccc1O` [GW578748X], the “Percent Control” value in assay [1] was 100%; in [2], 100%; in [3] it was 45%; in assay [4], 100%; in [5], 40%; in [6], 16%. Besides, the “Percent Control” value came out at 40% in [7]; 7.1% in [8]; 1.5% in assay [9]; 83% in assay [10]; 87% in assay [11]; 100% in assay [12]. Also, the “Percent Control” value in assay [13] was 36%; in assay [14], 100%; in [15], 22%; in [16], 39%; in assay [17] it was 97%; in assay [18], 91%. Also, the “Percent Control” value in assay [19] stood at 98%; in [20], 32%.
Turning to `NS(=O)(=O)c1ccc(Nc2ncc(-c3ccccc3)o2)cc1` [GW572399X], the “Percent Control” value in assay [1] is 100%; in assay [2], 100%; in [3], 96%; in assay [4], 100%; in assay [5], 100%; in [6], 100%. Also, the “Percent Control” value was 93% in [7]; 60% in assay [8]; 48% in assay [9]; 100% in assay [10]; 100% in assay [11]; 100% in assay [12]. The “Percent Control” value in [13] was 79%; in assay [14], 100%; in assay [15] it was 100%; in [16], 100%; in assay [17], 94%; in assay [18], 100%. Moreover, the “Percent Control” value is reported as 98% in assay [19] and 31% in assay [20].
